# Reference: article PMC10668032, “Altered binding affinity of SIX1-Q177R correlates with enhanced WNT5A and WNT pathway effector expression in Wilms tumor”
# Whole data set: some 33,000 sequences, median “e-score” near -0.05, cut for the highest 2% near 0.38. Only a selection was taken, and the highest values are over-represented in it overall.
# Target: T1, SIX1-Q177R homeodomain (human, UniProt Q15475 108-198, Q177R)
# T1 sequence: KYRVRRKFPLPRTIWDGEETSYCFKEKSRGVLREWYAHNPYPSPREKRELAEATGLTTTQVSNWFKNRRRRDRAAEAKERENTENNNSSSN
# Assay: universal protein binding microarray; Universal all-10-mer PBM (8x60K, AMADID 030236), 300 nM GST-tagged protein, Alexa Fluor 488 anti-GST; buffer, salt, pH and temperature not stated (as in Berger); high values mean tight binding
# Settings: protein: ivt; tags: N-terminal GST; dsDNA, one strand shown
# In short: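 Homeodomains carrying a GST tag were produced by in vitro transcription/translation, then quantified by anti-GST western blot against a recombinant GST standard curve. Duplicate applications at 300 nM final concentration were made to universal 'all 10-mer' protein binding microarrays in 8×60K format. The Universal PBM Analysis Suite was used to express binding as 8-mer E-scores.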
row,Sequence,binding signal
1,GTGTTTGA,0.35 ± 0.00533 E-score
2,CCCGAAGG,0.193 ± 0.0115 E-score
3,CGTACTCC,0.221 ± 0.003 E-score
4,AGTGTAAC,0.419 ± 0.0327 E-score
5,ACCTAACA,0.203 ± 0.0209 E-score
6,CTCGGCAC,0.194 ± 0.0445 E-score
7,AAGACACT,0.3744 ± 0.00267 E-score
8,AAACGGTG,0.308 ± 0.011 E-score
9,AAGAACAC,0.423 ± 0.0082 E-score
10,CCAGTTTA,0.227 ± 0.00151 E-score
11,AGTGGTGC,0.2454 ± 0.00132 E-score
12,AGTGTGTA,0.285 ± 0.00827 E-score
13,AAGCACCA,0.24 ± 0.00412 E-score
14,CGCACCGC,0.209 ± 0.0348 E-score
15,ACACATAA,0.18 ± 0.0275 E-score
16,CGGCGTAC,0.209 ± 0.00229 E-score
17,CGTGTCCA,0.4 ± 0.0263 E-score
18,ACCACACT,0.2703 ± 0.00247 E-score
19,CACACGCA,0.32 ± 0.022 E-score
20,AGATTACA,0.23 ± 0.00802 E-score
21,ACCTACCC,0.252 ± 0.0152 E-score
22,GGGTTATA,0.2303 ± 0.000672 E-score
23,ATCAGGTG,0.224 ± 0.00902 E-score
24,GTTACACA,0.267 ± 0.0166 E-score
25,CCCCGACA,0.324 ± 0.012 E-score
26,GGAGTTAA,0.266 ± 0.0274 E-score

row,Sequence,binding signal
1,GGGGGTTA,0.293 ± 0.0288 E-score
2,ACTGGTAT,0.2685 ± 0.000262 E-score
3,CACGCTCA,0.155 ± 0.038 E-score
4,CCCCTCAC,0.203 ± 0.0371 E-score
5,CTTGGGGA,0.158 ± 0.0109 E-score
6,CGTGACAC,0.454 ± 0.00689 E-score
7,ACAGACAC,0.392 ± 0.013 E-score
8,ACGTGTTA,0.352 ± 0.0237 E-score
9,ACCGACAC,0.425 ± 0.0144 E-score
10,CACACACG,0.248 ± 0.0453 E-score
11,AACACGGG,0.432 ± 0.00733 E-score
12,ACTGTACA,0.223 ± 0.00571 E-score
13,ACGTGTCA,0.4123 ± 0.00349 E-score
14,CACTAATC,0.172 ± 0.0411 E-score
15,CACCGCTG,0.249 ± 0.0245 E-score
16,AATAAACA,0.218 ± 0.0334 E-score
17,GAGATGTA,0.1954 ± 0.000318 E-score
18,CCTGATAC,0.202 ± 0.0295 E-score
19,GGACACAA,0.18 ± 0.117 E-score
20,GAGTGACA,0.242 ± 0.00566 E-score
21,AGTGTCGA,0.408 ± 0.0268 E-score
22,AGACCCCC,0.214 ± 0.0497 E-score
23,CACTAGGC,0.221 ± 0.00293 E-score
24,CGATACTC,0.211 ± 0.00408 E-score
25,GCGGACAC,0.406 ± 0.0139 E-score
26,CAACACGA,0.328 ± 0.0204 E-score

row,Sequence,binding signal
1,AGACTCGG,0.16 ± 0.0294 E-score
2,CACCGGGA,0.176 ± 0.00643 E-score
3,ACGATACC,0.3575 ± 0.00339 E-score
4,CGCACCCG,0.245 ± 0.0361 E-score
5,CCTTACAC,0.439 ± 0.0105 E-score
6,GATACACA,0.191 ± 0.024 E-score
7,CACGAGCA,0.242 ± 0.0191 E-score
8,ACTCCGGC,0.233 ± 0.0256 E-score
9,CCGTGCTC,0.226 ± 0.0264 E-score
10,GGGTAACA,0.281 ± 0.0312 E-score
11,ACTACCCG,0.204 ± 0.0121 E-score
12,ATACACTC,0.369 ± 0.0201 E-score
13,AAGTGTAC,0.391 ± 0.0232 E-score
14,TGTACGAA,0.157 ± 0.0609 E-score
15,GGGTAACC,0.196 ± 0.00371 E-score
16,AGGCGGGG,0.159 ± 0.0183 E-score
17,ACTGATAC,0.295 ± 0.00533 E-score
18,CACCCCAA,0.336 ± 0.0263 E-score
19,ACACTTAG,0.355 ± 0.0376 E-score
20,CCAGTGTA,0.43 ± 0.0046 E-score
21,ACGGTGTA,0.4693 ± 0.00139 E-score
22,CGTGTTCC,0.34 ± 0.0151 E-score
23,AACACACG,0.231 ± 0.0156 E-score
24,GGGATCCC,0.31 ± 0.0322 E-score
25,CGACACGC,0.424 ± 0.0203 E-score
26,AAAGGGGG,0.233 ± 0.0235 E-score

row,Sequence,binding signal
1,AACCAGTG,0.183 ± 0.00569 E-score
2,ACCCTGAA,0.21 ± 0.0501 E-score
3,CTTGTGTC,0.168 ± 0.0605 E-score
4,AAGACCCC,0.172 ± 0.0514 E-score
5,AGGGTATG,0.226 ± 0.0255 E-score
6,CCGTGTAA,0.44 ± 0.0102 E-score
7,CAACACCC,0.456 ± 0.00535 E-score
8,AAACCCCG,0.231 ± 0.0422 E-score
9,ATCACACC,0.442 ± 0.00795 E-score
10,CTTTCACA,0.24 ± 0.00834 E-score
11,GGAGTCCC,0.171 ± 0.00561 E-score
12,CTCGGGTC,0.155 ± 0.0227 E-score
13,CACCCCAC,0.355 ± 0.0406 E-score
14,CACTCCTG,0.335 ± 0.0105 E-score
15,AATAGGTG,0.207 ± 0.0434 E-score
16,ACACCCGT,0.4709 ± 0.00247 E-score
17,CCGTGTGC,0.215 ± 0.0507 E-score
18,GGTGCTTA,0.234 ± 0.00599 E-score
19,CCGACACC,0.488 ± 0.0101 E-score
20,ACCCCCCT,0.302 ± 0.0219 E-score
21,AGTGTCTA,0.3723 ± 0.00362 E-score
22,GAAGTGTA,0.368 ± 0.0537 E-score
23,AACACGGC,0.35 ± 0.00429 E-score
24,GGGGAGTA,0.256 ± 0.0126 E-score
25,CTAGTACA,0.245 ± 0.0089 E-score
26,AACACTAA,0.336 ± 0.0111 E-score

row,Sequence,binding signal
1,TGGTGTAA,0.486 ± 0.00978 E-score
2,CGTAACAC,0.4096 ± 0.00185 E-score
3,CACCCATG,0.34 ± 0.0139 E-score
4,CGTGTCAG,0.441 ± 0.0089 E-score
5,ACCTCACA,0.244 ± 0.00679 E-score
6,AACACAGT,0.158 ± 0.0584 E-score
7,GTGTTGAA,0.396 ± 0.00711 E-score
8,CGATCCCC,0.303 ± 0.0313 E-score
9,GTGTACCA,0.4446 ± 0.00264 E-score
10,CGTGTGTC,0.289 ± 0.0336 E-score
11,AAACTACA,0.184 ± 0.032 E-score
12,AAGACACA,0.174 ± 0.0361 E-score
13,GTGTATAA,0.376 ± 0.0114 E-score
14,ATAACACC,0.479 ± 0.0087 E-score
15,CATGTACA,0.167 ± 0.0144 E-score
16,ATTGCGTG,0.183 ± 0.0294 E-score
17,TGCACCCA,0.153 ± 0.0378 E-score
18,GGCGTCAA,0.177 ± 0.0347 E-score
19,ACACGGCG,0.359 ± 0.00453 E-score
20,ACACCGAA,0.4689 ± 0.000997 E-score
21,TCGTGTAA,0.434 ± 0.0291 E-score
22,AAAGGGGT,0.162 ± 0.0302 E-score
23,CCCCGCCC,0.223 ± 0.0451 E-score
24,ACACGTGA,0.34 ± 0.0135 E-score
25,GGATCCGA,0.217 ± 0.0131 E-score
26,CACCCAGA,0.189 ± 0.0293 E-score

row,Sequence,binding signal
1,ACAATACA,0.194 ± 0.0158 E-score
2,AGTACACA,0.253 ± 0.0191 E-score
3,ACCCTGTG,0.207 ± 0.0277 E-score
4,CACTGAGG,0.227 ± 0.0197 E-score
5,ACCCAAGT,0.157 ± 0.00998 E-score
6,GTCCAACA,0.216 ± 0.00357 E-score
7,ACACGGGA,0.411 ± 0.00748 E-score
8,ATGTGTCG,0.188 ± 0.0615 E-score
9,ACTGCCCG,0.219 ± 0.00643 E-score
10,GGATCAGA,0.17 ± 0.0215 E-score
11,CCCCGACC,0.15745 ± 0.000156 E-score
12,GTATCAAC,0.256 ± 0.0174 E-score
13,ATTGATCC,0.187 ± 0.0355 E-score
14,CTGCCCGC,0.163 ± 0.0123 E-score
15,AGGGTAAC,0.176 ± 0.0073 E-score
16,ACACGGCA,0.3737 ± 0.00357 E-score
17,CAAACACA,0.19 ± 0.0451 E-score
18,CTCGCCCC,0.173 ± 0.0101 E-score
19,ATACACAG,0.187 ± 0.0325 E-score
20,CACCCTGA,0.339 ± 0.0238 E-score
21,CCCGTGTC,0.458 ± 0.00911 E-score
22,CTAGTCAC,0.19 ± 0.0126 E-score
23,AGGGTACA,0.237 ± 0.00699 E-score
24,AAAAGGTG,0.195 ± 0.0717 E-score
25,CACGTATA,0.2103 ± 0.000226 E-score
26,AGGGAGTC,0.239 ± 0.00436 E-score

row,Sequence,binding signal
1,CACTGGAA,0.152 ± 0.024 E-score
2,CTGTGTTC,0.175 ± 0.0413 E-score
3,GTGCTCTA,0.221 ± 0.0342 E-score
4,ATGGTATC,0.3344 ± 0.0022 E-score
5,CACCCTCA,0.264 ± 0.0103 E-score
6,AACGGTGT,0.4669 ± 0.000509 E-score
7,GAGGATAC,0.235 ± 0.0473 E-score
8,CACCACCG,0.3551 ± 0.000962 E-score
9,CTCCACAC,0.251 ± 0.0305 E-score
10,TACACTCA,0.402 ± 0.0151 E-score
11,ACACGCGA,0.369 ± 0.00701 E-score
12,ATTACACC,0.479 ± 0.0126 E-score
13,GTGTTTAA,0.375 ± 0.015 E-score
14,GTCACGAC,0.164 ± 0.0297 E-score
15,ACACTGCC,0.429 ± 0.0024 E-score
16,ACCACTAC,0.178 ± 0.00318 E-score
17,GGATAAAC,0.169 ± 0.0541 E-score
18,CACCCTTC,0.31 ± 0.0119 E-score
19,ACACTCGA,0.358 ± 0.0137 E-score
20,CGACGCGA,0.151 ± 0.0242 E-score
